# ChEMBL document CHEMBL3988442, “University of Dundee, Small-Polar-MMV Screening Library” (2021)
# Values joined by “and” are separate entries in the source; they are usually repeats but may differ in a detail not shown here. Identical values can stand only once. Among all 67,000 compounds or so, about 40 (0.06%) showed an effect of 50% or more. The sample holds strong results, similar compounds and a random draw of the others, so the mix is not that of the screen.
# Target: T1, Coenzyme A biosynthesis bifunctional protein CoaBC (Mycobacterium tuberculosis (strain ATCC 25618 / H37Rv)) (UniProt P9WNZ1)
# T1 sequence (whole entry): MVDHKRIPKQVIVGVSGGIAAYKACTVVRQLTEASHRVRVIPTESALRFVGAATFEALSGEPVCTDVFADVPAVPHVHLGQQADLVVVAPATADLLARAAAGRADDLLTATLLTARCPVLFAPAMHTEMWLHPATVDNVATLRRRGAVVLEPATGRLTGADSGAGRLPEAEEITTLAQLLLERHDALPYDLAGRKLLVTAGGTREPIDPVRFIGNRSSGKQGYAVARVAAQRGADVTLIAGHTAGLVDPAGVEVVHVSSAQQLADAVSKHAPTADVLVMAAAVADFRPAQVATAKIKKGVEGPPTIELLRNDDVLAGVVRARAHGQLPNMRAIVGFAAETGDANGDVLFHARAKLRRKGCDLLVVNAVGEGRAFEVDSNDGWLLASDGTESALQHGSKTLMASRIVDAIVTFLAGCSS
# Test: Biomol Green assay for MtCoaBC inhibitor, OD650 read
# Assay type: functional
# Parameters: scale not given: in the data most compounds retested in dose-response had high values
# Conditions: 30 µM
row,Structure (SMILES),Percent Effect
1,Fc1cccc(O[C@@H]2C[C@H]3CN(Cc4ccccn4)CCN3C2)c1,0.483%
2,c1cnn([C@@H]2CN(Cc3nccs3)[C@@H]3CCCO[C@@H]32)c1,2.08%
3,Cc1cnc(N2C[C@H]3CCN(CC4CC4)C[C@@H]3C2)nc1,-28.5%
4,O=C1N[C@@H]2CCN(C(=O)C3CCC3)[C@@H]2C(=O)N1c1ccc(F)cc1,0.226%
5,Cc1ccc(CN2CC[C@H]3OCC[C@@H](C(=O)NC4CC4)[C@@H]3C2)o1,3.34%
6,COc1cc(O)cc2c1C(=O)CC(c1ccc(O)cc1)O2 (centres undefined),65.2% and 48.7%
7,CC(=O)N1[C@H](Cn2cncn2)C[C@@H]2CN(c3ccc(C)nn3)CC[C@@H]21,6.82%
8,Cn1cc(C(=O)N2CC[C@@]3(O)CCN(C4CCCCC4)C[C@H]3C2)cn1,0.467%
9,CC1CCN(C[C@H]2CN3CC[C@H]2C[C@@H]3CNC(=O)c2ccco2)CC1,-15.2%
10,Cc1nnc(N2C[C@H](Oc3ccccn3)[C@H]3OCCC[C@H]32)s1,4.91%
11,CCC1=N[C@@]2(CC[C@@H]3CN(S(=O)(=O)CC)C[C@@H]32)C(=O)N1CC(C)C,2.92%
12,Cn1cccc1C(=O)N1CC[C@H]2C[C@@H](c3ccncn3)O[C@@H]2C1,1.03%
13,CC1CCN(C(=O)[C@@H]2CC[C@@H]3[C@@H](CCN3c3ncc(F)cn3)O2)CC1,-4.84%
14,Cc1cccc(CN2C[C@H]3CCC[C@@]3(COCc3csc(C)n3)C2)n1,3.06%
15,COC1CCN(CCNC(=O)NCC(C)c2cccc(C)c2)CC1 (centres undefined),-16.8%
16,O=C1[C@H]2CN(C3CCOC3)C[C@H]2CN1c1ccccc1 (some centres undefined),2.66%
17,O=C(O)COc1ccc(CN2CCCC(Cc3cccnc3)C2)cc1 (centres undefined),0.485%
18,O=C([C@@H]1C[C@@H]2CCN(c3cccc(F)c3)C[C@H]2O1)N1CCCC1,-8.02%
19,COCCN1CC[C@@H]2CN(Cc3cccnc3OC)C[C@@H]2C1,-0.364%
20,Cc1cccc(CN2C(=O)C[C@H]3[C@@H]2CCN3Cc2ccc(F)cc2)n1,9.41%
21,CNC(=O)N1CC[C@@H]2CN(Cc3ccccc3)S(=O)(=O)[C@@H]2CC1,1.48%
22,O=C(c1ccc[nH]1)N1C[C@H]2CN(Cc3cccc(F)c3)C(=O)[C@H]2C1,8.74%
23,COCCNC(=O)C[C@@H]1COC[C@H]2CN(CC3CCOCC3)C[C@@H]12,-2.48%
24,CCOCC1CN(C(=O)N2CCCC2)Cc2cnn(C)c21 (centres undefined),-2.1%
25,CN1CCN(C[C@H]2OC[C@@H]3CCN(Cc4ccsc4)C[C@@H]32)CC1,-5.68%
26,COc1cc(N2CCC[C@]3(C(=O)O)CN(C(C)C)C[C@@H]3C2)ncn1,-10.7%
27,Cc1ccc(N2CC[C@H]3OCC[C@@]3(C(=O)N(C)C)C2)nn1,2.24%

row,Structure (SMILES),Percent Effect
1,CCc1ccc(CN2CCN(CCOC)[C@@H]3CS(=O)(=O)C[C@@H]32)cc1,8.73%
2,Cc1cc(CN2C[C@@H]3CCCO[C@@H]3[C@H](N(C)C(C)C)C2)no1,9.94%
3,CC(NC(=O)CN1CCCC1=O)c1ccc(Cl)s1 (centres undefined),-0.806%
4,CN1CCCCC1c1cncc(N2CCC(O)CC2)n1 (centres undefined),-0.526%
5,CC(C)(C)N1CCCN(C(=O)c2csc(S(N)(=O)=O)c2)CC1,-6.17%
6,COCc1cccc(C(=O)N2C[C@H]3CC[C@@H]2CN(Cc2cscn2)C3)n1,1.53%
7,Cc1noc(C)c1CN1C[C@@H]2COC[C@H](C(=O)N3CCCCO3)[C@@H]2C1,0.259%
8,O=C(c1ccncc1)N1C[C@@H](OCc2cccnc2)[C@H]2OCCC[C@H]21,4.2%
9,O=C(c1cnccn1)N1C[C@@H]2C[C@@H](c3nc(C4CC4)cs3)O[C@@H]2C1,2.75%
10,O=C1NCCO[C@H]2CN(C(=O)c3cccs3)CC[C@@H]12,2.96%
11,CNC(=O)[C@H]1C[C@@H]2CN(S(=O)(=O)c3ccc(C)cc3)C[C@@H]2N1C,1.63%
12,CNC(=O)[C@H]1C[C@@H]2CN(Cc3cccnc3OC)C[C@@H]2N1C(C)C,1.06%
13,O=C1CC(c2ccc(O)cc2)c2sc(C(=O)O)c(-c3ccccc3)c2N1 (centres undefined),1.28%
14,Cc1cc(N2CCC(O)CC2)nc(C)n1,11.1%
15,CN1C(=O)CO[C@H]2CN(C(=O)Nc3ccc(F)cc3)C[C@H]21,9.63%
16,Cc1ccc(S(=O)(=O)NCCNC(=O)c2cncnc2C)cc1,5.91%
17,c1ccc(CN2C[C@@H]3COC[C@]3(COCC3CCOCC3)C2)nc1,9.51%
18,O=C(NC1CCN(C2CC2)C1)c1cn(-c2ccc(F)cc2)nn1 (centres undefined),-3.95%
19,COc1cc(CNC2CCc3nc(C)nn3C2)cc2c1OCCO2 (centres undefined),-5.17%
20,O=C(NCC1CCOCC1)[C@@H]1C[C@@H]2[C@@H](CCN2Cc2ccoc2)O1,2.96%
21,O=C1CC(c2ccccc2)c2sc(C(=O)O)c(-c3ccccc3)c2N1 (centres undefined),-0.766%
22,COCCN1CCC2(CC1)CN(CCn1cccn1)C(=O)CO2,-1.25%
23,O=C(c1ccsc1)N1CCO[C@@H]2CN(Cc3cccs3)C[C@@H]2C1,-4.58%
24,CC(C)(C)OC(=O)NCC(=O)NCc1ccc(Cl)s1,7.73%
25,Cc1ccc(NC2(C(=O)N3CCn4cncc4C3)CCCCC2)cc1C,4.82%
26,Cc1cnn(CC2CCCN2Cc2nnc(Cc3ccccc3)o2)c1 (centres undefined),0.119%
27,CCS(=O)(=O)N1CC[C@H]2CO[C@H](CN(C)C)[C@H]2C1,-0.203%
